# Test results published in the supplement of paper PMC10849652.
# Targets with a hit are over-represented here; the source holds about 7,900 in all. About 0.6% of all pairs of compound and target were hits. Unmarked numbers belong to inactive results.
# Compound: Cc1ccc(-n2nc(C(C)(C)C)cc2NC(=O)Nc2ccc(OCCN3CCOCC3)c3ccccc23)cc1 [doramapimod]
# Test: log2 fold change, soluble protein after heating vs DMSO (PISA); higher = thermal stabilisation; K562 cells, 10 uM, 30 min; active = over 0.2 and 3.5 SD of the protein, either way, in both replicates (recomputed)
# How it was run: (§1)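 Soluble protein was defined as the supernatant after 21,000xg for 90 min. It came from K562 cells at 2×10^6 cells/mL given 10 μM compound for 30 min, heated in aliquots for 3 min across 48°C-58°C, pooled, and extracted in PBS with 0.5% NP-40 at 4°C, and was quantified by TMTpro 16plex LC-MS/MS with equalised channel sums. Thermal stability against control samples, from duplicates, is reported as log2 fold change.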
# Chain of UniProt Q2M2Z5 (Q2M2Z5 whole entry, looked up): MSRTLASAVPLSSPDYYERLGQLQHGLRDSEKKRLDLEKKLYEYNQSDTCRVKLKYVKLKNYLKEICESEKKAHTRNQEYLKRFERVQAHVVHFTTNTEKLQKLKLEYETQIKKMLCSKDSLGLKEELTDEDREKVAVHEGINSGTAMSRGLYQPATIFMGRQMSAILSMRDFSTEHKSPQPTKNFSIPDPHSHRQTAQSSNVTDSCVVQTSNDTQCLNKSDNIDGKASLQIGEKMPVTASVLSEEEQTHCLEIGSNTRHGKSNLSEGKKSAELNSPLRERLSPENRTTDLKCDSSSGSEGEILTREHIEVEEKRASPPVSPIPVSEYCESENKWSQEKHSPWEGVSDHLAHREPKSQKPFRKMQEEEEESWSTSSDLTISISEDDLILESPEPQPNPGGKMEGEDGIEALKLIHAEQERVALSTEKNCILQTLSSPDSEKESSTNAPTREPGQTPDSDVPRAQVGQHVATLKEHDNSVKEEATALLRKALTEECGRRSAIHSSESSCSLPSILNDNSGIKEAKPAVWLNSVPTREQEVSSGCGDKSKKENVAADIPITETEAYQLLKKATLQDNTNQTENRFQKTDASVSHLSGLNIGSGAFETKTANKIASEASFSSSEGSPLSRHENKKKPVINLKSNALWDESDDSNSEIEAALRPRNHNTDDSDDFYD
# Chain of UniProt O60291 (O60291 whole entry, looked up): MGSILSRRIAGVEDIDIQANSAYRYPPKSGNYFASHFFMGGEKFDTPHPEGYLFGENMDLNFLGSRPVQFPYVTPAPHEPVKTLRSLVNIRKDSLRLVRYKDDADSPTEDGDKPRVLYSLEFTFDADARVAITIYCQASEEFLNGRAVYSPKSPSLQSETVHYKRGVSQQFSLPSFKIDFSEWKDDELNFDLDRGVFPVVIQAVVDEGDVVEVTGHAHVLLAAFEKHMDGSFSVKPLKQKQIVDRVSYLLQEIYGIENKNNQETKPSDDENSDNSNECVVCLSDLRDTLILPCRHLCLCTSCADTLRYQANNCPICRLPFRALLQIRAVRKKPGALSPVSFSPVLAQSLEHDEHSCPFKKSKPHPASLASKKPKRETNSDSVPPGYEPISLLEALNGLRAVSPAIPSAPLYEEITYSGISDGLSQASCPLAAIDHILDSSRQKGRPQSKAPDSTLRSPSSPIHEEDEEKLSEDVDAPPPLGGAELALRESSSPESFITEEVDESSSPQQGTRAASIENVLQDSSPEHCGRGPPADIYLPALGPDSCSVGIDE
# Chain of UniProt Q8NHS3 (Q8NHS3 whole entry, looked up): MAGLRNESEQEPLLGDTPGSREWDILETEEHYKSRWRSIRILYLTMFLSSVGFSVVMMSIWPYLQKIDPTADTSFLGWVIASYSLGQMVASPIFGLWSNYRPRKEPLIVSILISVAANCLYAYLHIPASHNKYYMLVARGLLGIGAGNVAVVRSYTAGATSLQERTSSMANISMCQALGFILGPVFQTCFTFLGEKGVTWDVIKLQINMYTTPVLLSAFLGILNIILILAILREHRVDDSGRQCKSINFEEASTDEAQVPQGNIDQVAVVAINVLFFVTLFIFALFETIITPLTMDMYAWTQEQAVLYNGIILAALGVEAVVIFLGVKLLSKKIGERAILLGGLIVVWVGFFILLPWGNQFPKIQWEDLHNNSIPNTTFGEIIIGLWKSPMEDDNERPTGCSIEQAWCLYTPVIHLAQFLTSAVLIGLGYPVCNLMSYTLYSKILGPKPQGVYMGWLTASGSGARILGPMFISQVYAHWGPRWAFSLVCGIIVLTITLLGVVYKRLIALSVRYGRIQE
# Chain of UniProt P43361 (P43361 whole entry, looked up): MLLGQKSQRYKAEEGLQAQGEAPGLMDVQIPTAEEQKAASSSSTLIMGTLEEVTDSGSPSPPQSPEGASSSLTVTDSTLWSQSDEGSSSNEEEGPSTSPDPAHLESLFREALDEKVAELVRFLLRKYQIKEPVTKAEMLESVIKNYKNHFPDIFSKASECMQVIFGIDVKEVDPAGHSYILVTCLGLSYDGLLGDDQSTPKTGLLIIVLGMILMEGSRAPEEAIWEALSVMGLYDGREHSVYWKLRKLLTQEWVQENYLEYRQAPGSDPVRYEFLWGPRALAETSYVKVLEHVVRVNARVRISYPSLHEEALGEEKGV
# Chain of UniProt Q5SW96 (Q5SW96 whole entry, looked up): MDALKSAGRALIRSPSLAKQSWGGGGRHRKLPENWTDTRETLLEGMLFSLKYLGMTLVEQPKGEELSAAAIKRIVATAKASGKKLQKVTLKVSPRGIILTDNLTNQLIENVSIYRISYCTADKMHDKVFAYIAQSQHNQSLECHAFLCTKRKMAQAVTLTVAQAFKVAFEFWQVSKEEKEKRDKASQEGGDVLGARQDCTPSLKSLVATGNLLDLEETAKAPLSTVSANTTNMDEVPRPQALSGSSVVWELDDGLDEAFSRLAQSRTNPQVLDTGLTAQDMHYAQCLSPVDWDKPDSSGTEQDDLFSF
# Chain of UniProt P28290 (P28290 whole entry, looked up): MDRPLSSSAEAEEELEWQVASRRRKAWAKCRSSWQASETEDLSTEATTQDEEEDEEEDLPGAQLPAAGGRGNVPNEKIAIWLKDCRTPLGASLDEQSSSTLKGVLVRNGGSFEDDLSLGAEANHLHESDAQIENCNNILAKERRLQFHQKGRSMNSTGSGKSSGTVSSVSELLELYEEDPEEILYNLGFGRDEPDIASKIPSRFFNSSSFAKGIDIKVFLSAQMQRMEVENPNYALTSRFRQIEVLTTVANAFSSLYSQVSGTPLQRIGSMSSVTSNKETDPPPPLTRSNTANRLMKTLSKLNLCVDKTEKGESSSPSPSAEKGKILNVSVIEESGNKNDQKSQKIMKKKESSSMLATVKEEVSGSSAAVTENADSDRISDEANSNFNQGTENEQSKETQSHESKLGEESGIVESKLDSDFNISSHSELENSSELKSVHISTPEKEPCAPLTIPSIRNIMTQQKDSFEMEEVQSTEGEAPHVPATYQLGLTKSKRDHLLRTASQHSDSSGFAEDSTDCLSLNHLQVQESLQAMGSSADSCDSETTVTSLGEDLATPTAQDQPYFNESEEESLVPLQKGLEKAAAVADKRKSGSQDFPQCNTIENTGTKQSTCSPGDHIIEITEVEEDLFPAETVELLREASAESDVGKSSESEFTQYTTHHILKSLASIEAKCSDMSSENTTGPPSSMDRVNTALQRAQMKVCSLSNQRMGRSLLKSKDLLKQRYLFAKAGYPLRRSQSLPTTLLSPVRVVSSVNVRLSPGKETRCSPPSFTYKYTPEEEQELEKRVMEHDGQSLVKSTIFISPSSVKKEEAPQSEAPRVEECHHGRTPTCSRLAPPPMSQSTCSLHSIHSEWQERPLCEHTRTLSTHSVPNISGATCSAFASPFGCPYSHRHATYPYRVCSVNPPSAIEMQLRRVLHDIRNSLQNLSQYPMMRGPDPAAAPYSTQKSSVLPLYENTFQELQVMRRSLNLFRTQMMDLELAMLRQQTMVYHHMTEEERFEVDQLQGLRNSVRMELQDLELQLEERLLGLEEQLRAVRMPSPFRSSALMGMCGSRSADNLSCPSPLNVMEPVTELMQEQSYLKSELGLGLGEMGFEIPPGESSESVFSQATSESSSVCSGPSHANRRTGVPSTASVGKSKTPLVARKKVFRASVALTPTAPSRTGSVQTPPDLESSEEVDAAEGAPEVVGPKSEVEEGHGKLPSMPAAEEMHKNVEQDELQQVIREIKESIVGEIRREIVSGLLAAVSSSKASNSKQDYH
# Chain of UniProt Q9Y4K4 (Q9Y4K4 whole entry, looked up): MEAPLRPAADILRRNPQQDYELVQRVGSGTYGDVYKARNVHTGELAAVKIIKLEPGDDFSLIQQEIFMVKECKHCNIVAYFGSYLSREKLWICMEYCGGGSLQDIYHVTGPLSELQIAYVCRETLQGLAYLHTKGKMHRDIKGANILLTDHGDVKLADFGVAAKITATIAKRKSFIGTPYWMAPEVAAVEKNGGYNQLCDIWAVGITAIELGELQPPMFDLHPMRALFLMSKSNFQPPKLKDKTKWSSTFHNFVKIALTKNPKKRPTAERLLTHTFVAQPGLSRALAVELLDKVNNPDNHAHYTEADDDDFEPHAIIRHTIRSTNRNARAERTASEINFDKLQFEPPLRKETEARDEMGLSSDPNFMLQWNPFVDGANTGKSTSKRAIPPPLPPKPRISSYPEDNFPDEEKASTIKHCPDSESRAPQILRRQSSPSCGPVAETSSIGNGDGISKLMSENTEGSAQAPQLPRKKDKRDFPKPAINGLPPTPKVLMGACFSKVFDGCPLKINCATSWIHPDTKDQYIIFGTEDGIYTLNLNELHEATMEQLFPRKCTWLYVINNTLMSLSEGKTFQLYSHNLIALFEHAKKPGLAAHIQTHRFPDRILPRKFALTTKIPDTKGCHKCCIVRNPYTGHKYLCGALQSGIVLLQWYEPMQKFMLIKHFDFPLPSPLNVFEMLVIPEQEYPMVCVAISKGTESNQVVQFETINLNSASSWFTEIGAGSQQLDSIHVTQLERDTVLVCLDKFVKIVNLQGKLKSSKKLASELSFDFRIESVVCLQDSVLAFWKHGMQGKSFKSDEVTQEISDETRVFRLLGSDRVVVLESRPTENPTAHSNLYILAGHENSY
# Chain of UniProt A4D2B0 (A4D2B0 whole entry, looked up): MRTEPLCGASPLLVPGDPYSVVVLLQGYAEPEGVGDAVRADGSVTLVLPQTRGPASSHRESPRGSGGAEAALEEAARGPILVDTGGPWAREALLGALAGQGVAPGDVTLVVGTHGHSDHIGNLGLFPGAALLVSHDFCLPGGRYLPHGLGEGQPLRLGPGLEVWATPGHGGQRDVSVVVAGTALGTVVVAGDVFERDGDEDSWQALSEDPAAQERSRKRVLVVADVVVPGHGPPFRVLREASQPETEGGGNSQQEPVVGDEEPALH
# Chain of UniProt Q9NQX7 (Q9NQX7 whole entry, looked up): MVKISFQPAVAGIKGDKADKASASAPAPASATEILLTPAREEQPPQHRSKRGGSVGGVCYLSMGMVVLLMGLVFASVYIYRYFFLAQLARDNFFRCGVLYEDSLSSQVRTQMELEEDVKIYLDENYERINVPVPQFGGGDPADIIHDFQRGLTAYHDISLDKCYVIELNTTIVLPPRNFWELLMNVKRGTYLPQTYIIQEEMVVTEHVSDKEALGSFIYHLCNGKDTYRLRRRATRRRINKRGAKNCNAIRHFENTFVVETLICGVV
row,Target,log2 fold change
1,MFSD8 (UniProt Q8NHS3),0.131
2,MAPK7 (UniProt Q13164),0.057
3,LDLRAP1 (UniProt Q5SW96),0.18
4,LAMP2 isoform 2 (UniProt P13473),0.002
5,MAP2K5 (UniProt Q13163),0.053
6,MAGEA8 (UniProt P43361),0.037
7,ING5 (UniProt Q8WYH8),-0.019
8,MAP4K5 (UniProt Q9Y4K4),-0.064
9,KIZ (UniProt Q2M2Z5),0.071
10,IKZF1 (UniProt R9R4D9),0.235
11,MGRN1 isoform 2 (UniProt O60291),0.012
12,MAPRE3 isoform 2 (UniProt Q9UPY8),0.007
13,ITPRID2 (UniProt P28290),-0.056
14,MBLAC1 (UniProt A4D2B0),0.169
15,MAP4K2 (UniProt Q12851),-0.091
16,LRRFIP1 isoform 4 (UniProt Q32MZ4),-0.016

# Compound: Cc1ccc(C(=O)N(CCCN)[C@@H](c2nc3cc(Cl)ccc3c(=O)n2Cc2ccccc2)C(C)C)cc1 [ispinesib]
# Test: as above
# How it was run: as §1
row,Target,log2 fold change
1,MCOLN3 (UniProt Q8TDD5),-0.255
2,LRRCC1 (UniProt Q9C099),-0.301
3,MAPK11 (UniProt Q15759),-0.334
4,MFSD1 isoform 6 (UniProt Q9H3U5),-0.367 (active)
5,MFSD8 (UniProt Q8NHS3),-0.208
6,ITM2C (UniProt Q9NQX7),0.051
7,IGFBP6 (UniProt P24592),-0.712 (active)
8,KXD1 (UniProt Q9BQD3),-0.078
9,MAP4 isoform 5 (UniProt P27816),-0.042
10,KIF21A (UniProt H0YI78),-0.041
11,IKZF1 isoform 2 (UniProt Q13422),-0.034
12,LDLRAP1 (UniProt Q5SW96),-0.088
13,MAP2K5 (UniProt Q13163),0.123
14,MAGEA8 (UniProt P43361),-0.034
15,MAP4K5 (UniProt Q9Y4K4),-0.045
16,KIZ (UniProt Q2M2Z5),-0.047
17,MGRN1 isoform 2 (UniProt O60291),-0.225
18,ITPRID2 (UniProt P28290),-0.035
19,MBLAC1 (UniProt A4D2B0),-0.142
20,LPIN3 isoform 2 (UniProt Q9BQK8),-0.037
